The values that follow come from PubChem BioAssay (EPA / NIEHS).

In general, AC50 refers to the concentration at which the activity in the assay is half-maximal.

Several values for one entry are separate records, joined by “and”; a condition that tells them apart may be missing. Equal entries are not always repeated. More than one record can exist for a structure, and the calls need not agree. Activity calls are given as the source filed them. Rule for the calls: active = hit-call score of the fitted dose curve at least 0.9, where 1 is the maximum; inactive = score below 0.9.

Sequence of Myc proto-oncogene protein (Homo sapiens) (P01106 whole entry, looked up): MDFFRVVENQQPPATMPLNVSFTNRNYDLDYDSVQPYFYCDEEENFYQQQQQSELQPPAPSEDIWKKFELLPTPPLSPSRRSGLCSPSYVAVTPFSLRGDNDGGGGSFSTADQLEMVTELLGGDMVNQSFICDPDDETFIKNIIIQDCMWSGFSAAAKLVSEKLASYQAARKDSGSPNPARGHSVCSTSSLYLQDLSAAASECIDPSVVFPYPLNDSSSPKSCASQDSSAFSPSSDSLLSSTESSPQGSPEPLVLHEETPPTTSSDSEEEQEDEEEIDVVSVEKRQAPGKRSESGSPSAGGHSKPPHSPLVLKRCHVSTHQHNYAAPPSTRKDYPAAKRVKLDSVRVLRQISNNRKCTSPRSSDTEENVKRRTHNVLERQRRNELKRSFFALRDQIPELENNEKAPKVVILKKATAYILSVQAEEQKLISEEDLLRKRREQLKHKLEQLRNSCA

The first assay has as its target Myc proto-oncogene protein (Homo sapiens) (UniProt P01106). The assay is described as follows: ATG_Myc_CIS: Attagene CIS-FACTORIAL HepG2 Assay for human Myelocytomatosis (Myc) Proto-Oncogene Transcription Factor (AID 2282990). The following applies: HepG2, Attagene cis-reporter transcription factor activity; actives raise or lower the signal. A digest of the protocol: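 Multiplexed cis-reporter transcription in HepG2 cells after 24 h chemical treatment. Reporter mRNA measured by RT-PCR and capillary electrophoresis fluorescence; activity fitted bidirectionally against DMSO control.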
`CN(C)C(=O)Nc1ccccc1`: the result was inactive.

Take `NS(=O)(=O)c1cc(C(=O)O)c(NCc2ccco2)cc1Cl`: the molecule was called inactive.

In the case of `O=C1OCc2ccccc21`, the call was inactive.

For `C1CCCNCC1`, the result was inactive.

`CCc1cccc(O)c1`: the molecule was called inactive.

`Nc1ccc(N)c([N+](=O)[O-])c1`: the molecule was classed as inactive.

As for `CCCCCC1C(=O)CCC1CC(=O)OC` (stereo not given), the call was inactive.

As to `COc1ccccc1NC(=O)CC(C)=O`, the call was inactive.

As for `c1ccc2c(c1)-c1ccc3ccc4cccc5cc-2c1c3c45`, the outcome was inactive.

Turning to `CCCCCCCCCO`, the outcome was inactive.

With `c1ccc(OCCOc2ccccc2)cc1`, the outcome was inactive.

For the molecule `OCCN1CCOCC1`, the molecule was called inactive.

For the molecule `CC(=O)N(C)C`, the molecule was classed as inactive.

Take `c1coc(CNc2ncnc3nc[nH]c23)c1`: the outcome was inactive.

Regarding `C=CC(=O)OCCCCCC`, the outcome was inactive.

In the case of `N=C1N=C(N)c2ccccc21`, the molecule was classed as inactive.

For the molecule `CC(C)CCOC(=O)CC(C)C`, the call was inactive.

On to `S=c1[nH][nH]c(=S)s1`, for which the outcome was inactive.

As for `Cc1cc(O)c2c(c1)C(=O)c1cc(O)cc(O)c1C2=O`, the molecule was classed as inactive.

For `COC(=O)C(C)Oc1ccc(Oc2ncc(C(F)(F)F)cc2Cl)cc1` (stereo not given), the call was inactive.

Regarding `Cc1ccncc1`, the call was inactive.

With `NC(=O)NC(N)=O`, the molecule was classed as inactive.

As for `C[C@]12CC[C@@H]3c4ccc(O)cc4CC[C@H]3[C@@H]1CC[C@@H]2O`, the result was inactive.

As to `O=[N+]([O-])c1cc(N(CCO)CCO)ccc1NCCO`, the result was inactive.

Regarding `CC(=O)OC(C)(C)C1CC=C(C)CC1` (stereo not given), the result was inactive.

With `C=CCOCC(O)CO` (stereo not given), the AC50 was 137 µM (active).

`CCCCC/C=C\C=C\C(=O)OCC`: the call was inactive.

For the molecule `O=C(O)C1=NN(c2ccc(S(=O)(=O)O)cc2)C(=O)C1`, the result was inactive.

`CC/C(=C(\c1ccccc1)c1ccc(OCCN(C)C)cc1)c1ccccc1`: the molecule was called inactive.

In the case of `CCCCCCCCCCCCCC(=O)OCC`, the result was inactive.

Test system in a further assay: not listed separately
The assay is described as follows: ATG_NF_kB_CIS: Attagene CIS-FACTORIAL HepG2 Assay for human Nuclear Factor Kappa B (NF-kB) (AID 2282991). The following applies: HepG2 Attagene cis-factorial NF-kB reporter mRNA; actives raise or lower the signal. A digest of the protocol: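 Measures mRNA induction of an NF-kB-responsive cis-element reporter in HepG2 cells transfected with multiple reporter units, sampled 24 h post-dosing; quantified by fluorescence after RT-PCR and capillary electrophoresis, fitted for activation or inhibition against DMSO.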
For the molecule `CN(C)C(=O)Nc1ccccc1`, the molecule was classed as inactive.

As for `O=C1OCc2ccccc21`, the result was inactive.

`COc1ccccc1NC(=O)CC(C)=O`: the molecule was called inactive.

Turning to `c1ccc2c(c1)-c1ccc3ccc4cccc5cc-2c1c3c45`, the result was inactive.

Regarding `c1ccc(OCCOc2ccccc2)cc1`, the molecule was called inactive.

`OCCN1CCOCC1`: the call was inactive.

On to `CC(C)CCOC(=O)CC(C)C`, for which the result was inactive.

With `S=c1[nH][nH]c(=S)s1`, the call was inactive.

For the molecule `Cc1cc(O)c2c(c1)C(=O)c1cc(O)cc(O)c1C2=O`, the AC50 was 17.4 µM (active).

On to `O=[N+]([O-])c1cc(N(CCO)CCO)ccc1NCCO`, for which the molecule was called inactive.

For the molecule `CC/C(=C(\c1ccccc1)c1ccc(OCCN(C)C)cc1)c1ccccc1`, the molecule was called inactive.

Test system in another assay: not listed separately
The assay is described as follows: ATG_NRF2_ARE_CIS: Attagene CIS-FACTORIAL HepG2 Assay for human Nuclear Factor Erythroid 2 Related Factor 2 (NFR2) response to Antioxidant Response Elements (ARE) (AID 2282992). The following applies: HepG2 Attagene ARE/NRF2 reporter, transcription factor activity; actives raise or lower the signal. A digest of the protocol: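 Readout: reporter mRNA quantified by RT-PCR plus FAM-labelled primer extension, HpaI digestion and capillary electrophoresis, 24 h after dosing transfected HepG2 cells. Gain or loss of signal is fitted bidirectionally against DMSO baseline.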
As to `C1CCCNCC1`, the result was inactive.

For `COc1ccccc1NC(=O)CC(C)=O`, the call was inactive.

`c1ccc2c(c1)-c1ccc3ccc4cccc5cc-2c1c3c45`: the AC50 is 0.205 µM (active).

For the molecule `c1ccc(OCCOc2ccccc2)cc1`, the outcome was inactive.

For `c1coc(CNc2ncnc3nc[nH]c23)c1`, the AC50 is 33.8 µM (active).

For the molecule `C=CC(=O)OCCCCCC`, the outcome was inactive.

As for `N=C1N=C(N)c2ccccc21`, the molecule was called inactive.

With `CC(C)CCOC(=O)CC(C)C`, the molecule was called inactive.

As to `S=c1[nH][nH]c(=S)s1`, the molecule was called inactive.

On to `Cc1cc(O)c2c(c1)C(=O)c1cc(O)cc(O)c1C2=O`, for which the AC50 is 4.77 µM (active).

Take `COC(=O)C(C)Oc1ccc(Oc2ncc(C(F)(F)F)cc2Cl)cc1` (stereo not given): the outcome was inactive.

Take `Cc1ccncc1`: the call was inactive.

For `NC(=O)NC(N)=O`, the call was inactive.

For `O=[N+]([O-])c1cc(N(CCO)CCO)ccc1NCCO`, the result was inactive.

On to `CC(=O)OC(C)(C)C1CC=C(C)CC1` (stereo not given), for which the molecule was classed as inactive.

With `C=CCOCC(O)CO` (stereo not given), the molecule was classed as inactive.

As for `CCCCC/C=C\C=C\C(=O)OCC`, the call was inactive.

Consider `O=C(O)C1=NN(c2ccc(S(=O)(=O)O)cc2)C(=O)C1`, for which the molecule was classed as inactive.

Consider `CCCCCCCCCCCCCC(=O)OCC`, for which the molecule was classed as inactive.

Test system in another assay: not listed separately
The experiment in a line: ATG_Oct_MLP_CIS: Attagene CIS-FACTORIAL HepG2 Assay for human Octamer-Binding Transcription Factor (Oct) (AID 2282993). The following applies: HepG2 Attagene cis-factorial Oct reporter, mRNA; actives raise or lower the signal. A digest of the protocol:
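HepG2, transient MRTU transfection, cis promoter elements; 24 h dosing; RT-PCR/CE fluorescence read-out of reporter mRNA; fit both directions vs DMSO.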
On to `CN(C)C(=O)Nc1ccccc1`, for which the molecule was called inactive.

`NS(=O)(=O)c1cc(C(=O)O)c(NCc2ccco2)cc1Cl`: the molecule was classed as inactive.

On to `O=C1OCc2ccccc21`, for which the molecule was called inactive.

`C1CCCNCC1`: the molecule was classed as inactive.

Take `CCc1cccc(O)c1`: the result was inactive.

For the molecule `c1ccc2c(c1)-c1ccc3ccc4cccc5cc-2c1c3c45`, the call was inactive.

Consider `CCCCCCCCCO`, for which the call was inactive.

For `c1ccc(OCCOc2ccccc2)cc1`, the outcome was inactive.

For `OCCN1CCOCC1`, the result was inactive.

`CC(=O)N(C)C`: the outcome was inactive.

On to `c1coc(CNc2ncnc3nc[nH]c23)c1`, for which the outcome was inactive.

As for `C=CC(=O)OCCCCCC`, the result was inactive.

For `CC(C)CCOC(=O)CC(C)C`, the call was inactive.

In the case of `COC(=O)C(C)Oc1ccc(Oc2ncc(C(F)(F)F)cc2Cl)cc1` (stereo not given), the molecule was called inactive.

For `NC(=O)NC(N)=O`, the outcome was inactive.

`C[C@]12CC[C@@H]3c4ccc(O)cc4CC[C@H]3[C@@H]1CC[C@@H]2O`: the molecule was called inactive.

As to `O=[N+]([O-])c1cc(N(CCO)CCO)ccc1NCCO`, the call was inactive.

In the case of `CC(=O)OC(C)(C)C1CC=C(C)CC1` (stereo not given), the molecule was called inactive.

Take `C=CCOCC(O)CO` (stereo not given): the molecule was called inactive.

On to `CCCCC/C=C\C=C\C(=O)OCC`, for which the result was inactive.

On to `O=C(O)C1=NN(c2ccc(S(=O)(=O)O)cc2)C(=O)C1`, for which the molecule was called inactive.

Consider `CC/C(=C(\c1ccccc1)c1ccc(OCCN(C)C)cc1)c1ccccc1`, for which the call was inactive.

Consider `CCCCCCCCCCCCCC(=O)OCC`, for which the result was inactive.

In another assay the target is Cellular tumor antigen p53 (Homo sapiens) (UniProt P04637). The assay is described as follows: ATG_p53_CIS: Attagene CIS-FACTORIAL HepG2 Assay for human p53 Transcription Factor (AID 2282994). The following applies: HepG2 p53 cis-element reporter, Attagene mRNA; actives raise or lower the signal. A digest of the protocol: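 Read-out: reporter mRNA by RT-PCR plus capillary electrophoresis with fluorescence detection. Human HepG2 liver cells carried transfected multi-reporter cis-element constructs, dosed 24 h. Gain or loss of signal fitted bidirectionally against DMSO control.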
Sequence of Cellular tumor antigen p53 (Homo sapiens) (P04637 whole entry, looked up): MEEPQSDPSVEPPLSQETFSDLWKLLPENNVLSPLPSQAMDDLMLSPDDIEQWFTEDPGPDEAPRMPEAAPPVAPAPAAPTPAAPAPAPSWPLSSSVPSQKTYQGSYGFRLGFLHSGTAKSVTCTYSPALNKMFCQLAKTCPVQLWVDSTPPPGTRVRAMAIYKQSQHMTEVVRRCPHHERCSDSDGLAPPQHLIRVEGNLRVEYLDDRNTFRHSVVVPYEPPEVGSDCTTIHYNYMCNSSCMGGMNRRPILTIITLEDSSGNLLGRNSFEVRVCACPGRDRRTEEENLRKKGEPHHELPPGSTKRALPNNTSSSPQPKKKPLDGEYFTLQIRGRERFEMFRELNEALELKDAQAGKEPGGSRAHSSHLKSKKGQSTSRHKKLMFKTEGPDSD
`O=C1OCc2ccccc21`: the molecule was called inactive.

Consider `CCc1cccc(O)c1`, for which the molecule was classed as inactive.

Consider `Nc1ccc(N)c([N+](=O)[O-])c1`, for which the molecule was called inactive.

Turning to `CCCCCC1C(=O)CCC1CC(=O)OC` (stereo not given), the molecule was classed as inactive.

Regarding `COc1ccccc1NC(=O)CC(C)=O`, the molecule was called inactive.

For the molecule `c1ccc2c(c1)-c1ccc3ccc4cccc5cc-2c1c3c45`, the result was inactive.

Take `CCCCCCCCCO`: the call was inactive.

`c1ccc(OCCOc2ccccc2)cc1`: the call was inactive.

As for `CC(=O)N(C)C`, the call was inactive.

With `c1coc(CNc2ncnc3nc[nH]c23)c1`, the outcome was inactive.

Take `C=CC(=O)OCCCCCC`: the result was inactive.

Consider `N=C1N=C(N)c2ccccc21`, for which the molecule was called inactive.

In the case of `CC(C)CCOC(=O)CC(C)C`, the molecule was called inactive.

For the molecule `S=c1[nH][nH]c(=S)s1`, the result was inactive.

In the case of `Cc1cc(O)c2c(c1)C(=O)c1cc(O)cc(O)c1C2=O`, the molecule was called inactive.

In the case of `COC(=O)C(C)Oc1ccc(Oc2ncc(C(F)(F)F)cc2Cl)cc1` (stereo not given), the molecule was classed as inactive.

For the molecule `Cc1ccncc1`, the result was inactive.

Turning to `NC(=O)NC(N)=O`, the molecule was classed as inactive.

As to `C[C@]12CC[C@@H]3c4ccc(O)cc4CC[C@H]3[C@@H]1CC[C@@H]2O`, the AC50 is 19.8 µM (active) and 21.3 µM (active) and 12.8 µM (active); the result was inactive.

For the molecule `O=[N+]([O-])c1cc(N(CCO)CCO)ccc1NCCO`, the molecule was called inactive.

Regarding `CC(=O)OC(C)(C)C1CC=C(C)CC1` (stereo not given), the call was inactive.

Take `C=CCOCC(O)CO` (stereo not given): the call was inactive.

On to `CCCCC/C=C\C=C\C(=O)OCC`, for which the AC50 was 156 µM (active).

For the molecule `O=C(O)C1=NN(c2ccc(S(=O)(=O)O)cc2)C(=O)C1`, the outcome was inactive.

Turning to `CC/C(=C(\c1ccccc1)c1ccc(OCCN(C)C)cc1)c1ccccc1`, the call was inactive.

Turning to `CCCCCCCCCCCCCC(=O)OCC`, the outcome was inactive.
